# Values without a mark were called inactive.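 Rule for the calls: active = AUC reduced over 20% with Padj below 0.05 in at least 2 of 3 replicates; inactive = otherwise.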
# Tested on: Roseburia intestinalis
# Test: growth AUC relative to DMSO control (median of replicates) (fraction); higher = more growth (less inhibition), active = hit call of the paper
# Settings: 20 µM; 24 h
# Method in brief: (§1)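 Gut bacterial monocultures were grown anaerobically at 37 °C in mGAM from a starting OD600 of 0.05 with 20 µM compound (1% DMSO), in round-bottom 96-well plates under pierced gas-permeable seals, and OD600 was read hourly for 24 h. With the minimum OD set to 0, area under the growth curve was normalised to the plate median of solvent-only wells, or to row and column medians on the industrial chemical plate. Each value is the median of three biological replicates grown on separate days.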
row,Structure (SMILES),growth AUC
1,CC[N+](CC)(CC(=O)Nc1c(C)cccc1C)Cc1ccccc1.O=C([O-])c1ccccc1,1.02
2,O=C1NCC[n+]2ccccc21.[Br-],0.992
3,CCc1cccc(C)c1NC(=O)CS(=O)(=O)[O-].[Na+],1
4,CCCOC(=O)c1ccc(C(=O)OCCC)nc1,0.977
5,NC(=O)c1nn(-c2c(Cl)cc(C(F)(F)F)cc2Cl)c(N)c1S(=O)C(F)(F)F (stereo unspecified),0.992
6,N#Cc1cc(Cl)c(O)c(Cl)c1,1.08
7,CCNc1nc(NC(C)CC)nc(OC)n1 (stereo unspecified),1.07
8,CCCCCCCCCC[N+](C)(C)Cc1ccccc1.[Cl-],0.885
9,O=c1cc(Cl)[nH]nc1-c1ccccc1,0.977
10,CCOC(=O)c1ccc(O)cc1,0.888
11,COCCCNc1nc(NC(C)C)nc(SC)n1,0.995
12,CC(C)c1ccccc1,0.991
13,N#Cc1ccc(CC(=NNC(=O)Nc2ccc(OC(F)(F)F)cc2)c2cccc(C(F)(F)F)c2)cc1 (mixture of isomers),0.954
14,O=C(O)COc1cccc(Cl)c1Cl,1.15
15,COC(=O)CC(NC(=O)[C@@H](NC(=O)OC(C)C)C(C)C)c1ccc(Cl)cc1 (stereo partly specified),0.975
16,CNc1nc(NC(C)C)nc(SC)n1,0.995
17,CCCCOC(=O)[C@@H](C)Oc1ccc(Oc2ccc(C(F)(F)F)cn2)cc1,0.973
18,CC(Oc1ccc(Cl)cc1Cl)C(=O)NC(C)(C#N)C(C)C (stereo unspecified),0.968
19,Cc1cccc(C)c1N(CC(=O)O)C(=O)CS(=O)(=O)[O-].[Na+],0.979

row,Structure (SMILES),growth AUC
1,COC1CCC2(CC1)NC(=O)C(O)(c1cc(C)ccc1C)C2=O (stereo unspecified),1.01
2,O=C(Nc1ccc(Cl)cc1C(O)c1ccccc1)c1ccncc1 (stereo unspecified),0.994
3,CCc1cccc(C)c1NC(=O)C(=O)O,0.953
4,O=S(=O)(Oc1ccc(Cl)cc1Cl)c1ccccc1,0.974
5,COc1cc(OC)nc(NC(=O)NS(=O)(=O)Nc2ccccc2C(=O)N(C)C)n1,0.981
6,CCOC(=O)/C(Cl)=C/c1cc(N2C(=O)C3=C(CCCC3)C2=O)ccc1Cl,0.981
7,Oc1c(Cl)cc(Cl)c(Cl)c1Cc1c(O)c(Cl)cc(Cl)c1Cl,0.0498 (active)
8,O=c1oc(-c2ccccc2)nc2ccccc12,0.979
9,CC(C)(c1ccc(O)cc1)c1ccc(O)cc1,1.06
10,COCC(=O)N(c1c(C)cccc1C)C(C)C(=O)O (stereo unspecified),1.01
11,Nc1ccc(O)cc1,1.01
12,Cc1c(C(=O)c2c[nH]n(C)c2=O)ccc(S(C)(=O)=O)c1C1=NOCC1,0.987
13,COCCOc1ccccc1S(=O)(=O)NC(=O)Nc1nc(OC)nc(OC)n1,0.907
14,COC(=O)CCCOc1ccc(Cl)cc1Cl,0.887
15,C=C1C[C@]23C[C@@]1(O)CC[C@H]2[C@@]12C=C[C@H](O)[C@@](C)(C(=O)O1)[C@H]2[C@@H]3C(=O)O,0.881
16,COC(=O)C(C)Oc1ccc(Cl)cc1Cl (stereo unspecified),0.979
17,CCCC(C)(C)C(=O)Nc1ccc(Cl)cc1,0.945
18,CC1COc2ccccc2N1C(=O)C(Cl)Cl (stereo unspecified),0.92
19,CCOC(=O)Cn1c(=O)sc2cccc(Cl)c21,0.968

# Tested on: Streptococcus salivarius
# Test: as above
# Settings: 20 µM; 24 h
# Method in brief: as §1
row,Structure (SMILES),growth AUC
1,CC[N+](CC)(CC(=O)Nc1c(C)cccc1C)Cc1ccccc1.O=C([O-])c1ccccc1,1.01
2,O=C1NCC[n+]2ccccc21.[Br-],0.987
3,CCc1cccc(C)c1NC(=O)CS(=O)(=O)[O-].[Na+],1.01
4,CCCOC(=O)c1ccc(C(=O)OCCC)nc1,0.996
5,NC(=O)c1nn(-c2c(Cl)cc(C(F)(F)F)cc2Cl)c(N)c1S(=O)C(F)(F)F (stereo unspecified),0.977
6,N#Cc1cc(Cl)c(O)c(Cl)c1,1.02
7,CCNc1nc(NC(C)CC)nc(OC)n1 (stereo unspecified),1.02
8,CCCCCCCCCC[N+](C)(C)Cc1ccccc1.[Cl-],0.926
9,O=c1cc(Cl)[nH]nc1-c1ccccc1,1.03
10,CCOC(=O)c1ccc(O)cc1,1.01
11,COCCCNc1nc(NC(C)C)nc(SC)n1,0.969
12,CC(C)c1ccccc1,0.968
13,N#Cc1ccc(CC(=NNC(=O)Nc2ccc(OC(F)(F)F)cc2)c2cccc(C(F)(F)F)c2)cc1 (mixture of isomers),1.02
14,O=C(O)COc1cccc(Cl)c1Cl,0.973
15,COC(=O)CC(NC(=O)[C@@H](NC(=O)OC(C)C)C(C)C)c1ccc(Cl)cc1 (stereo partly specified),0.953
16,CNc1nc(NC(C)C)nc(SC)n1,0.975
17,CCCCOC(=O)[C@@H](C)Oc1ccc(Oc2ccc(C(F)(F)F)cn2)cc1,0.969
18,CC(Oc1ccc(Cl)cc1Cl)C(=O)NC(C)(C#N)C(C)C (stereo unspecified),0.918
19,Cc1cccc(C)c1N(CC(=O)O)C(=O)CS(=O)(=O)[O-].[Na+],0.972

row,Structure (SMILES),growth AUC
1,COC1CCC2(CC1)NC(=O)C(O)(c1cc(C)ccc1C)C2=O (stereo unspecified),1.01
2,O=C(Nc1ccc(Cl)cc1C(O)c1ccccc1)c1ccncc1 (stereo unspecified),1
3,CCc1cccc(C)c1NC(=O)C(=O)O,0.994
4,O=S(=O)(Oc1ccc(Cl)cc1Cl)c1ccccc1,1.03
5,COc1cc(OC)nc(NC(=O)NS(=O)(=O)Nc2ccccc2C(=O)N(C)C)n1,0.99
6,CCOC(=O)/C(Cl)=C/c1cc(N2C(=O)C3=C(CCCC3)C2=O)ccc1Cl,0.96
7,Oc1c(Cl)cc(Cl)c(Cl)c1Cc1c(O)c(Cl)cc(Cl)c1Cl,0.0329 (active)
8,O=c1oc(-c2ccccc2)nc2ccccc12,0.981
9,CC(C)(c1ccc(O)cc1)c1ccc(O)cc1,1.01
10,COCC(=O)N(c1c(C)cccc1C)C(C)C(=O)O (stereo unspecified),1.01
11,Nc1ccc(O)cc1,0.947
12,Cc1c(C(=O)c2c[nH]n(C)c2=O)ccc(S(C)(=O)=O)c1C1=NOCC1,1.01
13,COCCOc1ccccc1S(=O)(=O)NC(=O)Nc1nc(OC)nc(OC)n1,0.98
14,COC(=O)CCCOc1ccc(Cl)cc1Cl,0.931
15,C=C1C[C@]23C[C@@]1(O)CC[C@H]2[C@@]12C=C[C@H](O)[C@@](C)(C(=O)O1)[C@H]2[C@@H]3C(=O)O,0.904
16,COC(=O)C(C)Oc1ccc(Cl)cc1Cl (stereo unspecified),0.991
17,CCCC(C)(C)C(=O)Nc1ccc(Cl)cc1,0.963
18,CC1COc2ccccc2N1C(=O)C(Cl)Cl (stereo unspecified),0.944
19,CCOC(=O)Cn1c(=O)sc2cccc(Cl)c21,0.961

# From the supplement of paper PMC12669032
